# Reference: the supplement of paper PMC8728848
# Shown is part of a subset that was picked to be rich in the strongest signals.
# B1: Clec39 (Caenorhabditis elegans) (protein)
# chain: MTSFYDNSSSSSKPVPLKTSRAQKIQILIFDNWKLILYGAISTLILVLAIMFSTLFFALPAANCDENSEPTKYYTTNAEITTTITTTNQKTTSTASSHLTTISSSATQIYSESSSSSTSQSTFTQSPPEISTTTIAPSDFSCQHGFTLVNNKCWKLVTSNQARPDADKICNGYGGATLFSIKSEQDNRAMIHFVKGQDIDFLWSGLLCSAGEPISCIWDIENGSTANYSNFADGFPNIVYGNCVYFITSGDEAGQWGNEQCGQVMNFVCELPATFQGKDGCKNNYEKSCYLRFDLNLTVPQAQNFCLEKCANLVSIHSANEVRFIMTIYDFIGEILIGALAPAQDFIYWLDGTPANYNNLKFFYNSTCVHMTVAPGMQNVGKWFTRFCTETGKFLCKRSIKNSCT
# Experiments:
# Experiment in all cases: glycan array binding signal (z-score within array); higher = stronger binding
# Conditions in all cases: glycan notation: IUPAC condensed, linker removed
# [1] = molecular target: Fuc(a1-2)Gal(b1-3)GlcNAc(b1-2)Man(a1-3)[Fuc(a1-2)Gal(b1-3)GlcNAc(b1-2)Man(a1-6)]Man(b1-4)GlcNAc(b1-4)GlcNAc
# Outline: (§1)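 Glycan array binding is given as a within-array Z-score, which can be read as non-binding when negative. The arrays, 3228 of them, came from the Consortium for Functional Glycomics database and were retained only where the protein sequence was available. Z-scores were averaged across arrays of the same protein sequence at different concentrations or buffers and across linkers.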
# [2] = molecular target: Fuc(a1-2)Gal(b1-3)GlcNAc(b1-3)GalNAc
# Outline: as §1
# [3] = molecular target: Fuc(a1-2)Gal(b1-4)GlcNAc6S
# Outline: as §1
# [4] = molecular target: Fuc(a1-2)Gal(b1-4)[Fuc(a1-3)]GlcNAc
# Outline: as §1
# [5] = molecular target: Fuc(a1-2)Gal(b1-4)[Fuc(a1-3)]GlcNAc(b1-2)[Fuc(a1-2)Gal(b1-4)[Fuc(a1-3)]GlcNAc(b1-4)]Man(a1-3)[Fuc(a1-2)Gal(b1-4)[Fuc(a1-3)]GlcNAc(b1-2)Man(a1-6)]Man(b1-4)GlcNAc(b1-4)GlcNAc
# Outline: as §1
# [6] = molecular target: Fuc(a1-2)[Gal(a1-3)]Gal(b1-3)GlcNAc
# Outline: as §1
# [7] = molecular target: Fuc(a1-2)[Gal(a1-3)]Gal(b1-4)GlcNAc(b1-2)Man(a1-3)[Fuc(a1-2)[Gal(a1-3)]Gal(b1-4)GlcNAc(b1-2)Man(a1-6)]Man(b1-4)GlcNAc(b1-4)GlcNAc
# Outline: as §1
# [8] = molecular target: Fuc(a1-2)[GalNAc(a1-3)]Gal(b1-4)Glc
# Outline: as §1
# [9] = molecular target: Fuc(a1-2)[GalNAc(a1-3)]Gal(b1-4)GlcNAc(b1-3)GalNAc
# Outline: as §1
# [10] = molecular target: Fuc(a1-3)[Gal(b1-4)]GlcNAc(b1-2)Man(a1-3)[Fuc(a1-3)[Gal(b1-4)]GlcNAc(b1-2)Man(a1-6)]Man(b1-4)GlcNAc(b1-4)[Fuc(a1-6)]GlcNAc
# Outline: as §1
# [11] = molecular target: Gal(a1-3)Gal(b1-3)GlcNAc(b1-3)GalNAc
# Outline: as §1
# [12] = molecular target: Gal(b1-3)GlcNAc(a1-3)Gal(b1-4)GlcNAc
# Outline: as §1
# [13] = molecular target: Gal(b1-3)GlcNAc(b1-3)Gal(b1-4)[Fuc(a1-3)]GlcNAc
# Outline: as §1
# [14] = molecular target: Gal(b1-3)GlcNAc(b1-3)Gal(b1-4)[Fuc(a1-3)]GlcNAc(b1-6)[Gal(b1-3)GlcNAc(b1-3)]Gal(b1-4)Glc
# Outline: as §1
# [15] = molecular target: Gal(b1-3)GlcNAc(b1-3)GalNAc
# Outline: as §1
# [16] = molecular target: Gal(b1-4)GlcNAc(b1-3)Gal(b1-3)GlcNAc
# Outline: as §1
# [17] = molecular target: Gal(b1-4)GlcNAc(b1-3)Gal(b1-4)GlcNAc(b1-2)[Gal(b1-4)GlcNAc(b1-3)Gal(b1-4)GlcNAc(b1-6)]Man(a1-6)[Gal(b1-4)GlcNAc(b1-3)Gal(b1-4)GlcNAc(b1-2)Man(a1-3)]Man(b1-4)GlcNAc(b1-4)[Fuc(a1-6)]GlcNAc
# Outline: as §1
# [18] = molecular target: Gal(b1-4)GlcNAc(b1-3)Gal(b1-4)GlcNAc(b1-3)Gal(b1-4)GlcNAc(b1-3)Gal(b1-4)GlcNAc(b1-3)Gal(b1-4)GlcNAc(b1-2)Man(a1-3)[Gal(b1-4)GlcNAc(b1-3)Gal(b1-4)GlcNAc(b1-3)Gal(b1-4)GlcNAc(b1-3)Gal(b1-4)GlcNAc(b1-3)Gal(b1-4)GlcNAc(b1-2)Man(a1-6)]Man(b1-4)GlcNAc(b1-4)GlcNAc
# Outline: as §1
# [19] = molecular target: Gal(b1-4)GlcNAc(b1-3)Gal(b1-4)GlcNAc(b1-6)[Gal(b1-3)]GalNAc
# Outline: as §1
# [20] = molecular target: Gal(b1-4)GlcNAc(b1-6)[Gal(b1-4)GlcNAc(b1-3)]GalNAc
# Outline: as §1
# [21] = molecular target: Gal3S(b1-3)GlcNAc
# Outline: as §1
# [22] = molecular target: Gal3S(b1-4)Glc6S
# Outline: as §1
# [23] = molecular target: Gal6S(b1-4)Glc6S
# Outline: as §1
# [24] = molecular target: GalNAc(b1-3)Gal(a1-4)Gal(b1-4)GlcNAc
# Outline: as §1
# [25] = molecular target: GalNAc(b1-3)GlcNAc
# Outline: as §1
# [26] = molecular target: GalNAc3S(b1-4)[Fuc(a1-3)]GlcNAc
# Outline: as §1
# [27] = molecular target: GlcNAc(a1-4)Gal(b1-4)GlcNAc(b1-3)Gal(b1-4)[Fuc(a1-3)]GlcNAc(b1-3)Gal(b1-4)[Fuc(a1-3)]GlcNAc
# Outline: as §1
# [28] = molecular target: GlcNAc(b1-2)[GlcNAc(b1-4)]Man(a1-3)[GlcNAc(b1-2)Man(a1-6)]Man(b1-4)GlcNAc(b1-4)GlcNAc
# Outline: as §1
# [29] = molecular target: GlcNAc(b1-2)[GlcNAc(b1-4)]Man(a1-3)[GlcNAc(b1-4)][GlcNAc(b1-2)Man(a1-6)]Man(b1-4)GlcNAc(b1-4)GlcNAc
# Outline: as §1
# [30] = molecular target: GlcNAc(b1-3)Gal(b1-4)GlcNAc(b1-3)Gal(b1-4)GlcNAc(b1-2)Man(a1-3)[GlcNAc(b1-3)Gal(b1-4)GlcNAc(b1-3)Gal(b1-4)GlcNAc(b1-2)Man(a1-6)]Man(b1-4)GlcNAc(b1-4)GlcNAc
# Outline: as §1
binder,measurement,setting,value
B1,glycan array binding signal (z-score),[1],2.06
same,glycan array binding signal (z-score),[2],1.86
same,glycan array binding signal (z-score),[3],-0.018
same,glycan array binding signal (z-score),[4],0.187
same,glycan array binding signal (z-score),[5],3.52
same,glycan array binding signal (z-score),[6],-0.274
same,glycan array binding signal (z-score),[7],3.03
same,glycan array binding signal (z-score),[8],2.18
same,glycan array binding signal (z-score),[9],-0.527
same,glycan array binding signal (z-score),[10],4.38
same,glycan array binding signal (z-score),[11],-0.178
same,glycan array binding signal (z-score),[12],-0.68
same,glycan array binding signal (z-score),[13],-0.715
same,glycan array binding signal (z-score),[14],0.976
same,glycan array binding signal (z-score),[15],-0.666
same,glycan array binding signal (z-score),[16],-0.657
same,glycan array binding signal (z-score),[17],0.173
same,glycan array binding signal (z-score),[18],3.63
same,glycan array binding signal (z-score),[19],0.593
same,glycan array binding signal (z-score),[20],5.43
same,glycan array binding signal (z-score),[21],-0.524
same,glycan array binding signal (z-score),[22],0.293
same,glycan array binding signal (z-score),[23],2
same,glycan array binding signal (z-score),[24],1.49
same,glycan array binding signal (z-score),[25],-0.927
same,glycan array binding signal (z-score),[26],1.07
same,glycan array binding signal (z-score),[27],3.59
same,glycan array binding signal (z-score),[28],0.095
same,glycan array binding signal (z-score),[29],0.673
same,glycan array binding signal (z-score),[30],0.778
